Most compounds without a hit are left out; they make up all but 3.4% or so of the library.
proKLK7 act: proKLK7 (human) activation, primary screen. AID 652039. activation, % at 7 µM. purified proKLK7, EDANS-DABCYL substrate fluorescence; 100% is mature enzyme control, 0% vehicle. 370,000 compounds, 0.9% hits. P49862;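 active means activation above the mean of all tested compounds plus 3 SD, computed per campaign excluding outliers beyond control limits, cut at about 13% in these data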
Target sequence (P49862 whole entry, looked up): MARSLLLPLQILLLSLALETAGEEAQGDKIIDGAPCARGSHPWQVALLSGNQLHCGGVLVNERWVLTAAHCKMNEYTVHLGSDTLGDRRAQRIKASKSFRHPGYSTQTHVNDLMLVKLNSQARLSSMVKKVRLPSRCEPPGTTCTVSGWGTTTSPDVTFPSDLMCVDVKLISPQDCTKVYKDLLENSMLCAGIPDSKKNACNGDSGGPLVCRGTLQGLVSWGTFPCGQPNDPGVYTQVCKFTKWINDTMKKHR
PLC-gamma1 inh: blocks human PLC-gamma1 enzyme activity | P19174 | purified PLC-gamma1, fluorogenic substrate, fluorescence | inhibition, % at 12.2 µM | 370,000 compounds, 0.84% hits | AID 720700; in the data active means inhibition above about 9.5%
ADAM17 inh: ADAM17 inhibition, QFRET primary screen. recombinant ADAM17, EDANS/DABCYL FRET peptide cleavage. P78536. 370,000 compounds, 0.83% hits. inhibition, % at 6.95 µM;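 active means inhibition above the mean of compounds lying between control limits plus 3 SD, set per campaign, cut at about 8.5% in these data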
HGIII-sPLA2 inh: Blocks human group III sPLA2 activity; Q9NZ20; QFRET BODIPY PC-A2 liposome hydrolysis, fluorescence; inhibition, % at 12.2 µM; 370,000 compounds, 0.56% hits;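 active means inhibition above mean plus 3 SD of compounds lying within the high and low control bounds, cut at about 19% in these data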
ADAM10 inh: inhibits human ADAM10; recombinant ADAM10, EDANS/DABCYL FRET peptide cleavage, 3 h; 370,000 compounds, 0.62% hits; O14672; inhibition, % at 7 µM;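 active means inhibition above a per-campaign cutoff equal to the mean of compounds falling between control-based bounds plus 3 SD, cut at about 20% in these data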
PLCb3 inh: blocks human PLC-beta3 enzyme activity; inhibition, % at 12.2 µM; 370,000 compounds, 0.18% hits; Purified PLC-beta3, fluorogenic substrate, fluorescence; in the data active means inhibition above about 11%
KLK7 act conf: confirmation of human kallikrein-7 zymogen activators | shares compounds with proKLK7 act | purified proKLK7, EDANS-DABCYL substrate fluorescence; scaled: vehicle 0, mature enzyme 100 | activation, % at 7 µM | 3,200 compounds, 68% hits;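 active means activation, as change over the incubation, above the mean of all tested compounds plus 3 SD, cut at about 13% in these data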
EDANS interfere: optically interferes with EDANS-DABCYL signal, flagging KLK7 hits; shares compounds with proKLK7 act; EDANS-DABCYL substrate fluorescence interference, no enzyme, 4 h; solvent 0%, active enzyme control 100%; activation, % at 7 µM; 3,200 compounds, 80% hits; AID 686952;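 active means activation above the all-compound mean plus 3 SD, ignoring values outside control-based bounds, cut at about 4.8% in these data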;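 further: value is the 4 h activation minus the activation read at time zero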
K7 EDANS ctr: EDANS fluorescence interference in dose response, no enzyme | 250 compounds, 20% hits | EDANS-DABCYL peptide fluorescence interference | shares compounds with proKLK7 act | EC50, µM;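 active means compounds that raise the fluorescence signal in this interference counterscreen, with EC50 at or below 10 µM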;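 further: intact quenched peptide substrate alone read at 355 nm excitation and 520 nm emission; signal is fluorescence gain from T0 to T4 after four hours at room temperature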
A number is an active result; i = inactive; nt = no result given.

SMILES	proKLK7 act	PLC-gamma1 inh	ADAM17 inh	HGIII-sPLA2 inh	ADAM10 inh	PLCb3 inh	KLK7 act conf	EDANS interfere	others
Cc1ccc(C2Nc3ccccc3C(=O)N2Cc2ccco2)cc1 (stereo not drawn)	13.1	i	i	i	i	i	i	i
Cc1ccc(-c2c(C#N)c(N)n(-c3ccc(C)cc3)c(=O)c2C#N)cc1	20.7	i	i	i	i	i	186.7	270.4
COc1ccc(/C=N/Nc2nc(Nc3ccccc3)nc(N3CCCC3)n2)cc1[N+](=O)[O-]	i	i	i	i	i	i	nt	nt
O=C(O)c1cc2cccc(S(=O)(=O)N3CCCCC3)c2cc1O	21.2	i	i	i	i	i	84.8	88.4
COc1ccc(OC)c(/C=C/C(=O)N(C)CC(=O)Nc2ccc(N3CCOCC3)cc2)c1	21	i	i	i	i	i	19	15	K7 EDANS ctr=i
COc1ccc(NC(=O)c2cccnc2N2CCOCC2)cc1	i	i	i	i	i	i	nt	nt
Cc1nc2ccccc2nc1OCc1ccccc1	i	i	i	i	i	i	nt	nt
O=C(c1cc(-c2cccs2)nc2ccccc12)N1CCN(CCO)CC1	14.0	i	i	i	i	i	22.3	14.1	K7 EDANS ctr=i
CCC1=C(CC2NCCc3ccccc32)CC2c3cc(OC)c(OC)cc3CCN2C1 (stereo not drawn)	18.8	i	i	i	i	i	i	i
CS(=O)(=O)N1CCN(C(=O)c2cc(-c3cccs3)nc3ccccc23)CC1	12.7	i	i	i	i	i	16.0	23.1
C=CCNC(=O)CSc1ncc2c(n1)-c1c(csc1SC)CC2	46	i	i	i	i	i	59	69
COC(CNC(=O)c1ccc2nc3ccccc3c(=O)n2c1)OC	28	i	i	i	i	i	62	68
Clc1cccc(-c2nc3ccc(Br)cn3c2Cc2ccsc2)c1	i	i	i	i	i	i	nt	nt
C[C@H](O)[C@@H]1CN2CCc3c([nH]c4ccccc34)[C@@H]2C[C@@H]1N(C)C(=S)NCCc1ccccc1	39	i	i	i	i	i	i	i
O=C1CC2c3ccccc3C1C1C(=O)N(CCO)C(=O)C21 (stereo not drawn)	i	i	i	i	i	i	nt	nt
O=C(CSc1nnc(Cc2cccs2)n1Cc1ccco1)Nc1ccc(Br)cc1	i	i	i	i	i	i	nt	nt
CCN(CC)C(=O)[C@H]1C[C@H](CC(=O)NCCCOC)C(=O)N2CCc3c([nH]c4cc(-c5ccco5)ccc34)[C@]12C	164	i	i	i	i	i	166	206
O=C(CCC(=O)N1CCOCC1)NCCc1ccccc1	i	i	i	i	i	i	nt	nt
Cc1ccc(OCC(=O)NC(=S)Nc2ccc(S(=O)(=O)Nc3cc(C)on3)cc2)c(Br)c1	i	i	i	i	i	i	nt	nt
COc1ccccc1Oc1c(C)oc2c(CN3CCN(CCO)CC3)c(O)ccc2c1=O	116	i	i	i	i	i	66	70
O=C(CSc1n[nH]c(-c2ccncc2)n1)Nc1ccc(Br)cc1	i	i	i	i	i	i	nt	nt
O=C(O)Cn1nnnc1SCC(=O)Nc1ccc(F)cc1F	i	i	i	i	i	i	nt	nt
O=C(NN=C1CCCCCCCCCCC1)c1ccncc1	i	i	i	i	i	i	nt	nt
CC(=O)Nc1ccc(NC(=O)c2cc(=O)c3ccc(C)cc3o2)cc1	15	i	i	i	i	i	i	i
O=C(CNC(=O)c1ccncc1)N/N=C/c1ccc(O)cc1O	i	i	i	i	i	i	nt	nt
SMILES	proKLK7 act	PLC-gamma1 inh	ADAM17 inh	HGIII-sPLA2 inh	ADAM10 inh	PLCb3 inh	KLK7 act conf	EDANS interfere	others
CS(=O)(=O)c1cccc(C(=O)Nc2cccc(-c3nc4ccccc4[nH]3)c2)c1	i	i	i	i	i	i	nt	nt
O=c1c2cc(N3CCOCC3)ccc2[nH]c(=S)n1CCCN1CCCCCC1	103.7	i	i	i	i	i	44.0	40.8
CC(=O)Nc1ccc(-c2ccnc3c2CC(C(=O)Nc2cccc(Oc4ccccc4)c2)O3)cc1 (stereo not drawn)	i	i	i	i	i	i	nt	nt
COc1ccccc1/C=N/NC(=O)c1c(-c2ccccc2)noc1C	i	i	i	i	i	i	nt	nt
CC(NC(=O)/C(C#N)=C/c1ccc([N+](=O)[O-])o1)c1ccccc1 (stereo not drawn)	i	i	i	i	i	i	nt	nt
CC(=O)Nc1ccc(NC(=O)/C=C/c2ccc3c(c2)OCO3)cc1	19	i	i	i	i	i	i	22
S=C(c1ccccc1)N1CCN(c2ccccc2)CC1	i	i	i	i	i	i	nt	nt
COc1cc(OC)c(NC(=O)C2CC(=O)N(c3ccc4c(c3)OCCO4)C2)cc1Cl (stereo not drawn)	i	i	i	i	i	i	nt	nt
CCN(CC)C(=O)[C@H]1C[C@H](CC(=O)NCc2ccc(OC)c(OC)c2)C(=O)N2CCc3c([nH]c4cc(-c5ccco5)ccc34)[C@]12C	141	i	i	i	i	i	68	76
Cn1c(-c2ccc(C=O)s2)nc2ccccc21	47.7	i	i	i	i	i	52.3	55.6
COc1ccc(CC(=O)N/N=C/c2ccc(-c3cccc(C(=O)O)c3)o2)cc1OC	i	i	i	i	i	i	nt	nt
CN(Cc1ccc(Cl)s1)C(=O)CNC(=O)CNC(=O)c1ccc(Cl)cc1Cl	i	i	i	i	i	i	nt	nt
NC(=O)c1c(NC(=O)c2ccccc2)sc2c1CCC2	90	i	i	i	i	i	i	i
C=CCNC(=S)NNC(=O)c1cccn(Cc2ccc(Cl)cc2)c1=O	27	i	i	i	i	i	39	47
O=C1C(=O)N(Cc2ccncc2)C(c2cccc(O)c2)/C1=C(\O)c1ccc2c(c1)OCCO2 (stereo not drawn)	15.4	i	i	i	i	i	i	7.4
Cc1[nH]nc2c1C(c1ccc(F)cc1)C1=C(CC(C)(C)CC1=O)N2 (stereo not drawn)	14	i	i	i	i	i	i	12
Cc1ccc(C)c(N2CCN(C(=O)C34CC5CC(C3)CC(n3nnc(C)n3)(C5)C4)CC2)c1	i	i	i	i	i	i	nt	nt
Cc1cccc(-n2c(O)c(C=Nc3ccccc3)c3ccccc3c2=O)n1	17	i	i	i	i	i	15	16
CCNC(=O)N(C)[C@H]1C[C@H]2c3[nH]c4ccccc4c3CCN2C[C@H]1[C@H](C)O	17	i	i	i	i	i	i	i
COc1ccc(NC(=O)NNC(=O)CCc2ccc(O)c(O)c2)cc1OC	24.1	i	i	i	i	i	26.7	24.2

Screening results deposited in PubChem BioAssay by The Scripps Research Institute Molecular Screening Center.
